The record followed here is publication PMC4336329 (PLoS ONE, 2015).

Screen size: about 310,000 compounds; about 14,000 (4.5%) showed an effect of 50% or more. The effect is printed as a negative number. Many of the other results were omitted from the sample, so strong results are more common in it than they were.
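Note: peak tail current of the secondary pulse compared with the same well before compound.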

The target in this experiment is human ether-à-go-go-related gene (hERG) potassium channel (human, UniProt Q12809). Description: primary screen, population patch clamp on CHO cells stably expressing hERG; higher = less effect of the substance.
Sequence of human ether-à-go-go-related gene (hERG) potassium channel (Q12809 whole entry, looked up): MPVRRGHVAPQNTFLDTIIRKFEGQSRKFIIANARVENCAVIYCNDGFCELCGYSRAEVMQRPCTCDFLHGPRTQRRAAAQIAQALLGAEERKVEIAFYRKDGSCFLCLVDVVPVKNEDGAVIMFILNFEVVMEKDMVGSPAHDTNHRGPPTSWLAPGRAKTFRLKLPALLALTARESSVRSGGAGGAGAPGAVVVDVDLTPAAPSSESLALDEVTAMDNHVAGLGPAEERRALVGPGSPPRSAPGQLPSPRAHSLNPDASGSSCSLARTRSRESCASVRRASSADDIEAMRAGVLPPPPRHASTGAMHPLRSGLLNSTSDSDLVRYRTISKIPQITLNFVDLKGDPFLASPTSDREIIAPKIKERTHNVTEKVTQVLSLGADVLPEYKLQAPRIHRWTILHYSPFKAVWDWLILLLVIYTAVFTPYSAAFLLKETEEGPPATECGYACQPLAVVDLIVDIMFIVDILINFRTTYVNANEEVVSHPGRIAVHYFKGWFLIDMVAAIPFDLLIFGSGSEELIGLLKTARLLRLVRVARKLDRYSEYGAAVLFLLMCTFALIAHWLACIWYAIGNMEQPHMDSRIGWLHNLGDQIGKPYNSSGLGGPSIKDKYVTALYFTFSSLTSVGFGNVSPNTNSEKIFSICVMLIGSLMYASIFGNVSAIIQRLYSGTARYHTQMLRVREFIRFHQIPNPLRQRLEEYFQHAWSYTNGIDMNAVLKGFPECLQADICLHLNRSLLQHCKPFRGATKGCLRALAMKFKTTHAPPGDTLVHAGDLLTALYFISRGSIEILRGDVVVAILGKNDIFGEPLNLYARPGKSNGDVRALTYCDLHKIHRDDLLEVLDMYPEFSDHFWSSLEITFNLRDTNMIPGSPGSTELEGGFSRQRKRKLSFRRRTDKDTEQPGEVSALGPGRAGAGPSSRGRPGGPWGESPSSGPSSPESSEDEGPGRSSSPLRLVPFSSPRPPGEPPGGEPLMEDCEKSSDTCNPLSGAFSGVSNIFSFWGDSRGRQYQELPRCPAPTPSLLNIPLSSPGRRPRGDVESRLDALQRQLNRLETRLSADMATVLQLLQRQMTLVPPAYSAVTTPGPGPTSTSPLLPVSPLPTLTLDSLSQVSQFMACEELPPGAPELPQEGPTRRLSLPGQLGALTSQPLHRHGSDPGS
On to `O=C(/C=C/c1ccccc1[N+](=O)[O-])Nc1ccccc1`, for which the “hERG current change (%, negative = inhibition) at 10uM” value worked out at 10.1%.

For the compound `O=C(Nc1cccc(C(=O)N2CCN(Cc3ccccc3)CC2)c1)c1ccccc1`, the “hERG current change (%, negative = inhibition) at 10uM” value was -16.7%.

Consider `O=C(NC1CCOC1)c1cc(COc2cccc(C(F)(F)F)c2)on1` (stereo not drawn), for which the “hERG current change (%, negative = inhibition) at 10uM” value is 2.06%. Consider `CC(C)N1CCN(Cc2ccc3c(c2)Cc2ccccc2-3)CC1CCO` (stereo not drawn), for which the “hERG current change (%, negative = inhibition) at 10uM” value was -52.4%. As for `Cc1[nH][nH]c(=O)c1C(c1ccc([N+](=O)[O-])cc1)c1c(C)[nH][nH]c1=O`, the figure is 23.9%; as for `CCOc1ccc(NC(=O)CSc2ccc(-c3cccnc3)nn2)cc1`, -5.55%; as for `O=C(c1ccc(Cl)cc1)c1ccc(OCC(O)CN2CCCCC2)cc1` (stereo not drawn), -75.1%. As for `O=C(Nc1ccccc1)/C(=C/c1cccnc1)NC(=O)c1ccco1`, the “hERG current change (%, negative = inhibition) at 10uM” value is recorded as -4.49%. As for `COc1ccc(CN2CCN(Cc3cccc(Oc4ccccc4)c3)CC2)c(OC)c1OC.O=C(O)C(=O)O`, the figure is -58%; as for `Cc1ccccc1OC(C)C(=O)N1CCC(Cc2ccccc2)CC1` (stereo not drawn), -17.5%; as for `O=C(C[n+]1ccc(/C=C/c2ccccc2)cc1)c1ccc2c(c1)OCCO2.[Br-]`, -50.2%. Consider `O=C(NCc1ccc2c(c1)OCO2)c1ccccc1`, for which the “hERG current change (%, negative = inhibition) at 10uM” value is -4.18%. Turning to `CCOC(=O)c1cnc2c(OC)cccc2c1N1CCN(c2ccccc2OC)CC1`, the “hERG current change (%, negative = inhibition) at 10uM” value is -45.4%. Under `CCOC(=O)CN(C(=O)CSc1nnc(C)n1-c1ccccc1)c1ccccc1` stands 6.79%; under `CCOc1ccc(NC(=O)CSc2nc3nc4c(cc3c(=O)n2CC)COC(C)(C)C4)cc1`, 0.831%; under `CC(C)C(c1nnnn1Cc1ccc(F)cc1)N1CCN(C2CCCC2)CC1` (stereo not drawn), -38.2%. As for `Cc1ccc(S(=O)(=O)N2CCN(CCNC(=O)C(=O)Nc3ccc(F)cc3)CC2)cc1`, the figure is 2.09%; as for `C#Cc1ccc([C@@H]2C=C(C(=O)N3CCN(Cc4ccc5c(c4)OCO5)CC3)O[C@H](OCCCCO)C2)cc1`, -64.1%; as for `CCCCN(C)C1=Nc2cccc3cccc1c23`, -72%. As for `Cc1ccc(O)c(N=NC2=C(O)CC(C)(C)CC2=O)c1`, the figure is 3.16%; as for `COc1ccc(Cc2nc3ccc(C(=O)NCCCSC)cc3o2)cc1OC`, 0.503%; as for `C=CCn1c(O)c(C(C)=NCC2CCCO2)c(=O)[nH]c1=O` (stereo not drawn), -6.3%. For `O=C(c1ccco1)N(Cc1ccc(Cl)cc1)Cc1ccco1`, the “hERG current change (%, negative = inhibition) at 10uM” value was -41.2%. On to `COc1ccc(-c2cc(C(=O)NCC3CCCO3)c3cc(C)ccc3n2)cc1` (stereo not drawn), for which the “hERG current change (%, negative = inhibition) at 10uM” value is reported as -3.03%. On to `Cc1cc(C)nc(-n2nc(C)c(Sc3ccc(F)cc3)c2N)n1`, for which the “hERG current change (%, negative = inhibition) at 10uM” value is given as -61.7%.

As to `O=C(NC(=S)Nc1ccccc1N1CCOCC1)c1cccc([N+](=O)[O-])c1`, the “hERG current change (%, negative = inhibition) at 10uM” value is reported as 17.6%. With `Cc1ccc2c(c1)c1c(n2C)C(=O)CCC1`, the “hERG current change (%, negative = inhibition) at 10uM” value is 11.8%.

Take `Cl.NCCCNc1ccc([N+](=O)[O-])cc1C(F)(F)F`: the “hERG current change (%, negative = inhibition) at 10uM” value is on record as -15%. As for `COc1ccc(OC)c(C(c2nnnn2Cc2ccccc2)N2CCN(C3CCCCC3)CC2)c1.Cl` (stereo not drawn), the figure is -53.9%. For `CCOC(=O)CSc1ncnc2c1sc1nc(N3CCOCC3)c3c(c12)CCCC3`, the “hERG current change (%, negative = inhibition) at 10uM” value was 12.7%.

In the case of `O=C1C=C(c2ccc(CO)cc2)C[C@@H](c2ccc3c(c2)OCO3)C1`, the “hERG current change (%, negative = inhibition) at 10uM” value stood at -44.3%.

Regarding `C#Cc1ccc([C@H]2C=C(C(=O)N3CCN(Cc4ccc5c(c4)OCO5)CC3)O[C@@H](OCc3ccc(CO)cc3)C2)cc1`, the “hERG current change (%, negative = inhibition) at 10uM” value is listed as -7.23%.

As for `CC(C)CC(=O)Nc1c2c(nn1-c1cccc(Cl)c1)CS(=O)(=O)C2`, the “hERG current change (%, negative = inhibition) at 10uM” value is given as -40.8%.

With `O=C(NCc1c(O)ccc2ccccc12)c1ccccc1`, the “hERG current change (%, negative = inhibition) at 10uM” value is given as 12%.

For the compound `Cc1ccc(C(=O)OCC(=O)c2ccc(S(=O)(=O)N3CCCCC3)cc2)o1`, the “hERG current change (%, negative = inhibition) at 10uM” value is on record as -20.3%. Under `CCCc1[nH]n(-c2ccc(F)cc2)c(=O)c1C=Nc1ccc(C)cc1` stands 4.95%; under `CCOCCCN(C)C1CCN(C(=O)c2oc3ccccc3c2NC(=O)c2ccc([N+](=O)[O-])cc2)CC1`, -75.9%; under `Cn1c(CCNC(=O)c2ccco2)nc2cc([N+](=O)[O-])ccc21`, -26%. For the compound `COCCOC(=O)c1c(C)n(C)c2ccc(OC(=O)c3ccco3)cc12`, the “hERG current change (%, negative = inhibition) at 10uM” value worked out at -2.37%. In the case of `Cc1cc(C)n2nc(N)c(N=Nc3ccccc3)c2n1`, the “hERG current change (%, negative = inhibition) at 10uM” value was -3.32%.

Regarding `COc1ccc2c(c1OC)C(=O)O[C@@H]2[C@H]1c2c(cc3c(c2OC)OCO3)CCN1C`, the “hERG current change (%, negative = inhibition) at 10uM” value was -2.49%. Under `CC(NC(=O)CN1CCN(c2ccc(Cl)cc2)CC1)c1ccccc1` (stereo not drawn) stands -42.7%. Under `O=C1c2ccccc2C(=O)N1CCC(c1ccc(F)cc1)c1ccco1` (stereo not drawn) stands -6.1%; under `Cl.O=C(CN1CCCCC1)Nc1cccc(Cl)c1`, -28.8%; under `CCN1CCN(c2ccc(S(=O)(=O)N3CCCCC3)cc2NC(=O)c2ccccc2)CC1`, -46%. As for `CCn1c(SCC(=O)N/N=C/C=C/c2ccccc2[N+](=O)[O-])nnc1-c1ccccc1`, the “hERG current change (%, negative = inhibition) at 10uM” value was -36.6%. For `CN(CC1COc2ccccc2O1)C(=O)c1ccc(Cl)c(S(=O)(=O)N2CCCCCC2)c1` (stereo not drawn), the “hERG current change (%, negative = inhibition) at 10uM” value is given as -25.8%.

As to `Cc1ccc(C)c(N(C(=O)CNC(=O)c2ccco2)C(C(=O)NC2CCCCC2)c2cccnc2)c1` (stereo not drawn), the “hERG current change (%, negative = inhibition) at 10uM” value was 15.3%. `CC1(C(=O)Nc2nc3ccccc3s2)CC1(Br)Br` (stereo not drawn): the “hERG current change (%, negative = inhibition) at 10uM” value came to 13.5%. As for `O=C1C=C(c2ccc3ncccc3c2)C[C@@H](c2ccc(Cl)cc2)C1`, the figure is -3.34%. As for `Cc1nc(C(=O)Nc2ccc(Cl)cc2)nn1-c1ccc([N+](=O)[O-])cc1`, the figure is -58.6%.

Regarding `CNC(=S)NCC(O)c1ccc([N+](=O)[O-])cc1` (stereo not drawn), the “hERG current change (%, negative = inhibition) at 10uM” value is listed as 5.5%.

On to `NS(=O)(=O)c1ccc(NC(=O)CN2CCCC2)cc1`, for which the “hERG current change (%, negative = inhibition) at 10uM” value is reported as 3.7%. As to `COc1cccc(-c2cc(C(F)(F)F)nc(NCc3ccco3)n2)c1`, the “hERG current change (%, negative = inhibition) at 10uM” value came out at 18.8%. As for `CCSc1ccccc1C(=O)N1CCN(c2ccccc2F)CC1`, the figure is 17.6%; as for `CC(C)CN1CCN(Cc2ccc(F)cc2Cl)CC1CCO` (stereo not drawn), -34.4%; as for `Cc1ccccc1N1CCN(CC(=O)Nc2ccccc2C(=O)NC2CC2)CC1`, -62.4%. Take `Cc1cc2[nH]c(=O)c(=O)[nH]c2cc1S(=O)(=O)Nc1cccc(Cl)c1C`: the “hERG current change (%, negative = inhibition) at 10uM” value is on record as -0.165%. Under `O=C(CN(Cc1ccccc1)C(=O)CCC(=O)Nc1ccccn1)NCCc1ccccc1` stands -52.4%; under `OCCC1CN(Cc2ccccn2)CCN1C1CCCC1` (stereo not drawn), 9.91%.
